Rows were chosen to be rich in hits. Some 6.2% of all compounds tested hit in one or more screens of this group.
LASV entry inh: inhibitors of Lassa virus binding or cell entry; Lassa virus pseudotype entry inhibition, cell reporter; Potency, µM (series often up to 37.9 µM), for inactives: at the highest dose activity change, negative = inhibition, usual class: inhibitors; hit rate 1.2% among 300,000; calls by dose curve; tested in HEK293 cells; further: potency means the concentration at half of the fitted maximal effect; nearly all actives have a fitted effect of over 50% in size
HCMV antiviral: human cytomegalovirus inhibition; HFF cells, HCMV-luciferase reporter, 72 h; hits give low values; activity change, negative = inhibition, % at 57.5 µM; hit rate 4.5% among 410,000; in the data active means activity change below about -60%; inconclusive means no clear call, values can overlap the other calls; inactive means above about -39%
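Human foreskin fibroblasts infected with luciferase-reporter HCMV at MOI 1 PFU/cell, compounds at two doses. Luciferase measured 72 h post infection; normalized to buffer-only basal and Salinomycin (10uM) controls.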
Marburg entry inh: Marburg virus entry inhibition; hit rate 1.8% among 300,000; Potency, µM (top dose mostly 37.8 µM), for the others: at the top dose activity change, negative = inhibition, actives largely listed as inhibitors; AID 540276; Marburg virus pseudotyped entry inhibition, cell reporter; calls by dose curve; tested in HEK293 cells; further: potency means the concentration at half of the fitted maximal effect
FMDV inh: antivirals against foot and mouth disease virus; FMDV antiviral cell-based qHTS; hit rate 1.2% among 410,000; Potency, µM (titrated, usually from 57.9 µM), for inactives: at the highest dose activity change, negative = inhibition, actives largely listed as inhibitors; calls by dose curve; tested in HEK293T cells; further: read-out not given here; potency means the concentration at half of the fitted maximal effect; nearly all actives have a fitted effect of over 45% in size
* hit, by the source's call; ? = inconclusive; nt = no result given; [ ] = remark or other dose. On the % scale 0 is the no-effect control and ±100 the full control effect.

SMILES	LASV entry inh	HCMV antiviral	Marburg entry inh	FMDV inh
CCSc1nnc(NC(=O)c2nc3nc(C)cc(C)n3n2)s1	?	-21.2	-4.5%[46.1 µM]	7.6%
Brc1ccc(-c2cn3ccccc3n2)cc1	2.82µM*	68.1	?	-54.8%
O=C(O)Cc1ccc(O)c(O)c1	17.3%	3.1	?	-18.3%
CC(C)(C)n1cc(C(=O)c2ccc3ccccc3c2O)cn1	12.6µM*	?	3.98µM*	15.8µM*
CSc1ccccc1NC(=O)COc1ccc(Cl)cc1Cl	19.1%	?	?	-1.6%
CCN1CCN(Cc2cccc(Oc3ccc(Cl)cc3)c2)CC1	?	9.7	?	nt
O=C(NCCCNc1ccc(C(F)(F)F)cc1[N+](=O)[O-])c1cc(F)c(F)cc1Cl	-11.9%	52.3	?	-25.0%
CCCCc1ccc(NC(=S)NCc2cccnc2)cc1	-1.4%	-77.0*	-24.3%	-8.5%
O=C1c2cccc3c([N+](=O)[O-])ccc(c23)C(=O)N1c1nccs1	?	-94.8*	?	35.5µM*
Cc1cc(C)n(CC(=O)NC2CCCc3c2cnn3-c2ccccc2F)n1 (stereo unspecified)	nt	-20.5	nt	-14.7%
Cc1ccc(Nc2cc(C)nc3nc(Cc4ccc(Cl)cc4)nn23)cc1	-16.0%[46.1 µM]	-17.7	-4.3%[46.1 µM]	0.0%
O=C(NCc1cccc(Cl)c1)c1ccc2c(Cl)c3c(nc2c1)CCCC3	2.1%[46.1 µM]	-78.2*	1.6%[46.1 µM]	5.6%
N/C(=N\OC(=O)c1cccc2ccccc12)c1ccccn1	?	26.8	?	-13.0%
CCCCCCCCCCCCCCCC(O)C(N)CO (stereo unspecified)	6.8%	-98.3*	30.9%	-3.1%
O=C(NCc1ccco1)c1cc(S(=O)(=O)N2CCCc3ccccc32)ccc1Cl	?	-67.4*	?	-3.2%
N#C/C(=C\c1ccc([N+](=O)[O-])o1)c1nc2ccccc2[nH]1	nt	-93.7*	-1.4%	25.1µM*
Cc1cc(Cl)c2oc(C(=O)N(C)CCCCN3CCOCC3)c(C)c2c1	0.8%[46.1 µM]	68.5	-0.4%[46.1 µM]	17.0%
Fc1ccc(-c2ncn(C3CCNCC3)c2-c2ccnc(Oc3ccc(F)c(F)c3)n2)cc1	22.3µM*	nt	nt	nt
CN1CCN(C(=O)c2cccc(-c3cnc4cnc(-c5ccccc5Oc5ccccc5)cn34)c2)CC1	nt	-12.8	nt	-14.0%
NC(=O)C1CCN(C(=O)c2ccc([N+](=O)[O-])cc2NC(=O)c2cccs2)CC1	1.9%[46.1 µM]	11.7	1.2%[46.1 µM]	-2.6%
Cc1[nH]c2ccccc2c1C(=O)CSc1nc2ncc(Cl)cc2[nH]1	?	-62.3*	-10.2%	-15.1%
CCC(C(=O)NCC1CCCO1)N(Cc1ccc(F)cc1)C(=O)CNS(=O)(=O)c1ccccc1 (stereo unspecified)	-2.2%	-70.6*	-2.6%[46.1 µM]	23.1%
COc1ccc(-c2cc(C(=O)Nc3cc(C)n(Cc4ccc(Cl)cc4)n3)no2)cc1OC	?	?	?	3.55µM*
CCOC(=O)N1CCC(NC(=O)CSCc2nc(-c3ccc(C)cc3)oc2C)CC1	nt	-63.2*	nt	?
Cc1cccc(N(C(=O)c2nsc(Cl)c2Cl)C(C(=O)NC2CCCC2)c2ccc(O)cc2)c1C (stereo unspecified)	7.31µM*	?	?	-6.5%
SMILES	LASV entry inh	HCMV antiviral	Marburg entry inh	FMDV inh
O=C(Cc1cccs1)Nc1nc2c(ccc3ccccc32)s1	7.94µM*	63.1	?	-23.9%
Cc1ccc(N(CC(=O)NCc2ccc(OC(C)C)cc2)S(=O)(=O)N(C)C)cc1	5.01µM*	-3.8	nt	?
CC(C)Oc1cccc(C2CC(=O)Nc3cc4c(cc32)OCO4)c1 (stereo unspecified)	?	-16.2	?	?
O/N=C/c1cn(-c2ccccc2)nc1-c1cccnc1	4.1%	-13.6	0.794µM*	-13.9%
CC1CCN(C(=O)c2ccc3c(c2)N(Cc2ccccc2)C(=O)c2ccccc2S3(=O)=O)CC1	-24.4%[46.1 µM]	-61.1*	?	26.6%
O=C(NNC(=O)c1cccnc1SCc1cccc([N+](=O)[O-])c1)c1ccc(F)cc1	?	-91.6*	?	-12.2%
Cc1ccc2nc(-c3ccc(NC(=O)COC(=O)c4ccco4)cc3)sc2c1	2.24µM*	-5.9	1.26µM*	-55.1%
ON=C1CCC2CCCCC2C1 (stereo unspecified)	nt	-21.8	nt	0.0%
O=C1CC2(CCCCC2)Oc2ccccc21	nt	-5.8	nt	-5.6%
Cc1ccc(-n2ncc3c(SCc4cccnc4)ncnc32)c(C)c1	2.82µM*	-84.2*	?	-26.7%
CCOc1ccc(-n2ccn(CC(=O)NCCc3ccccc3)c(=O)c2=O)cc1	-1.0%[46.1 µM]	-29.3	15.9%	11.7%
COCC(=O)NCc1nc2ccccc2[nH]1	0.1%	7.5	-9.8%	-9.1%
COc1ccc(Nc2nnc(-c3ccc(C)cc3)c3ccccc23)cc1C(=O)N1CCCCC1	?	-73.3*	?	?
COc1ccc2oc(C(=O)OCC(=O)N3CC(C)OC(C)C3)c(C)c2c1 (stereo unspecified)	10.3%[46.1 µM]	-6.7	22.3%[46.1 µM]	8.5%
CCC(C)C(=O)Nc1ccc(S(=O)(=O)Nc2nccs2)cc1 (stereo unspecified)	nt	12.2	nt	41.1%
CCCCOC(=O)c1c(C)oc2ccc(NS(=O)(=O)c3ccc4c5c(cccc35)C(=O)N4)cc12	?	-20.2	?	-18.0%
CN(C)CCCN(C(=O)c1cc2cc([N+](=O)[O-])ccc2s1)c1nc2cc3c(cc2s1)OCCO3	?	-97.7*	?	39.8µM*
O=C(CN1C(=O)C2C3C=CC(C3)C2C1=O)Nc1cccc(S(=O)(=O)N2CCCC2)c1 (stereo unspecified)	17.8%	-1.7	11.4%	-5.5%
O=C(NCc1nc2ccccc2[nH]1)C1=C[C@H](c2csc3ccccc23)C[C@H](OCc2ccc(CO)cc2)O1	nt	-61.8*	nt	-18.7%
CCc1ccc(C(=O)c2cn(CC(=O)Nc3ccc(Cl)cc3)c3cc4c(cc3c2=O)OCO4)cc1	?	13.4	4.47µM*	0.0%
Cc1cccc(OCC(=O)Nc2ccc3c(c2)N(C)C(=O)c2ccccc2S3)c1	?	6.5	nt	-7.5%
CCOC(=O)C1=CCN(S(=O)(=O)c2ccccc2F)C1c1ccc(Cl)cc1 (stereo unspecified)	nt	-21.8	nt	?
O=C1C=C2c3ccccc3CC(C(=O)O)C2CC1 (stereo unspecified)	nt	53.1	nt	-0.2%
O=C(Nc1ccc(N2CCN(C(=O)c3ccco3)CC2)c(Cl)c1)c1cc2ccccc2o1	?	-99.3*	?	8.91µM*
O=[N+]([O-])c1ccccc1COc1ccc(Cl)c2cccnc12	nt	7.8	nt	-27.5%
SMILES	LASV entry inh	HCMV antiviral	Marburg entry inh	FMDV inh
COc1ccc(CN2CCc3c(c(=O)n4ncc(C(=O)N5CCN(c6ccccc6OC)CC5)c4n3C)C2)cc1	?	-84.3*	nt	?
Cc1ccc(NC(=O)C[n+]2cc(-c3ccccc3)n3c2CCC3)c(C)c1	0.0%[46.1 µM]	?	-9.4%[46.1 µM]	-4.6%
Cc1ccc(C(=O)CSc2nc3ccccc3c(=O)n2-c2ccccc2)s1	-21.7%	-24.3	-8.5%	-18.7%
O=C(CSc1ncccn1)Nc1ccc(Cl)c(S(=O)(=O)N2CCOCC2)c1	5.8%[46.1 µM]	8.9	?	-7.9%
CN(C)c1ccc(C=c2c3ccccc3n3c2c2c([n+]3C)CCCC2)cc1	7.94µM*	-99.5*	4.47µM*	6.31µM*
COc1ccc(-c2csc(NC(=O)c3c(C)noc3C)n2)cc1F	0.7%	-36.9	?	39.8µM*
Cc1cccc2sc(NC(=O)c3cccc(S(=O)(=O)N4CCc5ccccc54)c3)nc12	-0.1%	8.7	-11.4%	?
